{"source": "PubChem BioAssay (NCATS)", "note": "Records with an inconclusive call do not appear. A call without a number means that no potency is given here. Calls of active or inactive are those of the source. Calls come from the whole dose curve; as a rule, active = well fitted inhibition curve with a large enough effect; inconclusive = small, poorly fitted or top-dose-only effect; inactive = flat fitted curve, though single readings scatter.", "data": [{"molecular_target": "Calcium and integrin-binding protein 1 (Homo sapiens) (UniProt Q99828)", "sequence (Q99828 whole entry, looked up)": "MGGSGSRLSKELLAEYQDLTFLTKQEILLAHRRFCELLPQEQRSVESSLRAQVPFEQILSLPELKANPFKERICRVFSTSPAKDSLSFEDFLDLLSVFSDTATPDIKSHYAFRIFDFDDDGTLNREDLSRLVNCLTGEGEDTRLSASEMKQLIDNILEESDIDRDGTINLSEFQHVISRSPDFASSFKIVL", "assay": "Primary qHTS for Identification of Calcium Integrin Binding Protein 1 (CIB1) Competitor (AID 1508620);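 note: GST tagged CIB1 binding a fluorescein labelled alphaIIb integrin peptide tracer; top concentration of the series differs between compounds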", "conditions": "CIB1-GST / FITC-alphaIIb peptide fluorescence polarization; series mostly up to 57.7 µM", "how_it_was_run": "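Fluorescence polarization competition: CIB1-GST (1 uM final) preincubated with compound 15 min at room temperature, then FITC-labeled alphaIIb peptide (100 nM final) added for another 15 min. Polarization read at Ex 480/Em 540.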", "values": [{"smiles": "O=C(OCc1ccccc1O[C@@H]1O[C@H](CO)[C@@H](O)[C@H](O)[C@H]1O)C1(O)C=CCCC1O", "note": "(stereo not given in full)", "Potency": "inactive"}, {"smiles": "CC1(CO)CCCC2(C)C3COC(=O)C3=CC(O)C12", "note": "(stereo not given)", "Potency": "inactive"}, {"smiles": "CC(=C\\C(C)O)/C=C(\\C)C(=O)CC1CC(CC(N)=O)CC(=O)O1", "note": "(stereo not given)", "Potency": "inactive"}, {"smiles": "CC[C@H]1OC(=O)[C@H](C)C(=O)[C@H](C)[C@@H](OC2O[C@H](C)C[C@H](N(C)C)[C@H]2O)[C@@H](C)C[C@@H](C)C(=O)/C=C/[C@]1(C)O", "note": "(stereo not given in full)", "Potency": "inactive"}, {"smiles": "CC1=CC(=O)CC(C)(C)[C@@]1(O)/C=C/C(C)O[C@@H]1O[C@H](CO)[C@@H](O)[C@H](O)[C@H]1O", "note": "(stereo not given in full)", "Potency": "inactive"}, {"smiles": "CC(=O)OC12CC(C)C(O)C1/C=C(/COC1OC(CO)C(O)C(O)C1O)CCC1C(/C=C(\\C)C2=O)C1(C)C", "note": "(stereo not given)", "Potency": "inactive"}, {"smiles": "CCC(C)C(=O)O[C@H]1C[C@](C)(O)[C@]23OC(C)(C)[C@H](C[C@H](OC(=O)c4ccccc4)[C@]2(COC(C)=O)[C@H]1OC(=O)C(C)CC)[C@H]3OC(C)=O", "note": "(stereo not given in full)", "Potency": "inactive"}, {"smiles": "COc1cc(C2CC(=O)Nc3c2cc(Br)c2ccccc32)cc(OC)c1OC", "note": "(stereo not given)", "Potency": "inactive"}, {"smiles": "CCC1OC(=O)C(C)CC(C)C(=O)/C(C)=C/C(C)C(=O)/C=C/C1(C)O", "note": "(stereo not given)", "Potency": "inactive"}, {"smiles": "CCN(CCN(C)C)C(=O)CNCc1cc(C(N)=O)ccn1", "Potency": "inactive"}, {"smiles": "O=C(O)/C=C/c1ccc(O[C@@H]2O[C@H](CO)[C@@H](O)[C@H](O)[C@H]2O)cc1", "Potency": "inactive"}, {"smiles": "COC(=O)C1=COC(OC2OC(CO)C(O)C(O)C2O)C2C(COC(=O)/C=C/c3ccc(O)cc3)C(O)C(O)C12", "note": "(stereo not given)", "Potency": "inactive"}, {"smiles": "COc1cc(-c2ccc(O)cc2)c(OC)c(O)c1C1=CC(=O)OC1CC(=O)O", "note": "(stereo not given)", "Potency": "inactive"}, {"smiles": "CC(CC12CCCN1C(=O)C1CCCN1C2=O)OC(N)=O", "note": "(stereo not given)", "Potency": "inactive"}, {"smiles": "CC1=C2CC(C)(C)CC2C(O)C2=C(C1)C(=O)OC2O", "note": "(stereo not given)", "Potency": "inactive"}, {"smiles": "COc1cc2c(cc1OC)N1C(=O)C[C@@]34C=CC[N@+]5([O-])CC[C@H]2[C@H](CC3)[C@@]145", "Potency": "inactive"}, {"smiles": "C=C1CCC2C(C)(C)CC(O)CC2(C)C1CCC(C)CC(=O)O", "note": "(stereo not given)", "Potency": "inactive"}, {"smiles": "CC1(C)OC(=O)C=C[C@@]2(C)C1CC(=O)[C@]1(C)C2CC[C@@]2(C)[C@H](c3ccoc3)OC(=O)[C@H]3O[C@]321", "note": "(stereo not given in full)", "Potency": "inactive"}, {"smiles": "CC(=O)OCC1OC(O[C@H]2CC[C@@]3(C)C(CC[C@]4(C)C3CC=C3[C@@H]5CC(C)(C)CC[C@]5(C(=O)O)CC[C@]34C)[C@]2(C)CO)C(O)C(O)C1OC1OC(C)C(O)C(OC2OCC(O)C(O)C2O)C1O", "note": "(stereo not given in full)", "Potency": "inactive"}, {"smiles": "O=C(OCC1OC(Oc2ccc(O)cc2COC(=O)C2(O)C(O)CCC(=O)C2OC(=O)C2C=CCC2)C(OC(=O)C2C=CCC2)C(O)C1O)C1C=CCC1", "note": "(stereo not given)", "Potency": "inactive"}, {"smiles": "CSCC1OC(n2cnc3c(=O)[nH]cnc32)C(O)C1O", "note": "(stereo not given)", "Potency": "inactive"}, {"smiles": "C=C(C(=O)O)[C@@H]1CC[C@@]2(C)CCC[C@@](C)(O)[C@@H]2C1", "Potency": "inactive"}, {"smiles": "COC(=O)C1=CO[C@@H](O[C@@H]2O[C@H](CO)[C@@H](O)[C@H](O)[C@H]2O)[C@@H]2[C@@H](C(=O)O)CC[C@H]12", "Potency": "inactive"}, {"smiles": "C[C@@H]1O[C@@H](O[C@H]2[C@H](O[C@H]3[C@H](O[C@H]4CC[C@@]5(C)C(CC[C@]6(C)C5CC=C5[C@@H]7CC(C)(C)C[C@@H](O)[C@]7(C)CC[C@]56C)[C@@]4(C)CO)O[C@H](C(=O)O)[C@@H](O)[C@@H]3O)O[C@H](C(=O)O)[C@H](O)[C@@H]2O)[C@H](O)[C@H](O)[C@H]1O", "note": "(stereo not given in full)", "Potency": "inactive"}, {"smiles": "CC(C)CC(=O)O[C@@H]1O[C@H](CO)[C@@H](O[C@H]2O[C@H](C)[C@@H](N[C@H]3C=C(CO)[C@@H](O[C@H]4O[C@H](CO)[C@@H](O[C@H]5O[C@H](CO)[C@@H](O[C@H]6O[C@H](CO)[C@@H](O)[C@H](O)[C@H]6O)[C@H](O)[C@H]5O)[C@H](O)[C@H]4O)[C@H](O)[C@H]3O)[C@H](O)[C@H]2O)[C@H](O)[C@H]1O", "Potency": "inactive"}, {"smiles": "N#CC1C(=O)N=C(c2cc(Cl)ccc2O)C=C1c1cc(OCc2ccccc2)cc(OCc2ccccc2)c1", "note": "(stereo not given)", "Potency": "inactive"}, {"smiles": "CC1=CC2=C(C)C(=O)[C@](C)(O)[C@H](O)C2=CO1", "Potency": "inactive"}, {"smiles": "C/C1=C\\CC[C@]2(C)O[C@H]2C(=O)c2c(C)coc2C1", "Potency": "inactive"}, {"smiles": "C/C=C(/C)C(=O)O[C@@H]1C[C@@H](OC(=O)/C(C)=C\\C)[C@@]2(C)C3C(=O)C=C(C)C2C3C1(C)C", "Potency": "inactive"}, {"smiles": "CC1CC(=O)[C@]2(O)C(C(=O)OCCc3ccc(O)cc3)=CO[C@@H](O[C@@H]3O[C@H](CO)[C@@H](O)[C@H](O)[C@H]3O)[C@H]12", "note": "(stereo not given in full)", "Potency": "inactive"}]}]}
